This assay deals with furin, P09958. Nature of the assay: furin cleavage Z-score vs untreated control; higher = more cleavage, active = 3.5 or more, inactive = 1 or less, 8 variable residues between constant flanks. The gist of the method: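 Purified furin digested bead-held 8-mer peptide–cDNA fusions at 1:10 enzyme:substrate in 0.01 ml of 50 mM HEPES pH 7.5 with CaCl2 and NaCl for 7.5, 15 or 30 min. The cleavage Z-score compares sequencing counts of released DNA with furin-free reactions on a log scale, with lowess adjustment and median absolute deviation scaling.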
Sequence of furin, P09958 (P09958 whole entry, the tested form may be a part): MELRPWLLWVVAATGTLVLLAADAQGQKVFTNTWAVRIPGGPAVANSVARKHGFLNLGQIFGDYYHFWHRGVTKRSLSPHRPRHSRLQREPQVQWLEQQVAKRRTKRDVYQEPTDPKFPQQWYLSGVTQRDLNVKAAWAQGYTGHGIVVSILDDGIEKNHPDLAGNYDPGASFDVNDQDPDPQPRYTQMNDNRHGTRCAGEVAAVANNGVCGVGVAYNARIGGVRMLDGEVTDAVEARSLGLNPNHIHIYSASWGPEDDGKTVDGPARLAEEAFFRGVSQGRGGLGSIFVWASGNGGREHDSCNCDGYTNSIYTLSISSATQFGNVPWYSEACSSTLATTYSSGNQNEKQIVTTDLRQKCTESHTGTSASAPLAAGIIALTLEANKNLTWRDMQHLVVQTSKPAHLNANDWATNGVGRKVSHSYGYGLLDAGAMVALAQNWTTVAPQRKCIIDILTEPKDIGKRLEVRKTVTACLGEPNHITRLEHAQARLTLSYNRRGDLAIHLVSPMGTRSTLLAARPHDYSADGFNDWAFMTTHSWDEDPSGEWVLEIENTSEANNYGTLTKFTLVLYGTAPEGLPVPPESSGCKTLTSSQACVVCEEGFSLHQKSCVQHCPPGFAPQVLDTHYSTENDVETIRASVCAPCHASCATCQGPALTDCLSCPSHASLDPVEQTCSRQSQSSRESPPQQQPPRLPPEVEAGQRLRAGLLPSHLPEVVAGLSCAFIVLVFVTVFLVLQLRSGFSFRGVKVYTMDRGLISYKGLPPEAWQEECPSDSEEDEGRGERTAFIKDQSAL

This is one part of the list. The true hit rate is not given.

In the case of CAEEVALSTTAGNASASA [HC842], the “furin cleavage Z-score” value runs as follows: (7.5 min) 0.962 (inactive); (15 min) -0.0897 (inactive); (30 min) 1.67.

In the case of CAEGTTPCSGAGNASASA [HC1976], the “furin cleavage Z-score” value reads like this: (7.5 min) -0.304 (inactive); (15 min) 0.383 (inactive); (30 min) -0.263 (inactive).

CASTECSAHLAGNASASA [HC2512]: the “furin cleavage Z-score” value is -0.161 (inactive) (7.5 min), -0.192 (inactive) (15 min) and 2.81 (30 min).

As to CAEVVHSTWVAGNASASA [HC129], the “furin cleavage Z-score” value reads like this: (7.5 min) -0.835 (inactive); (15 min) 0.0271 (inactive); (30 min) -0.684 (inactive).

As to CAHKFNSSGCAGNASASA [HC383], the “furin cleavage Z-score” value reads like this: (7.5 min) 0.00727 (inactive); (15 min) -1.4 (inactive); (30 min) -0.526 (inactive).

In the case of CARLRRSLSPAGNASASA [FS-2352], the “furin cleavage Z-score” value is, setting by setting: (7.5 min) 10.8 (active); (15 min) 9.04 (active); (30 min) 8.19 (active).

Turning to CARLRRSKRCAGNASASA [FS-1607], the “furin cleavage Z-score” value (7.5 min) was determined as 2.93, the “furin cleavage Z-score” value (15 min) is 1.58 and the “furin cleavage Z-score” value (30 min) was 3.77 (active).

In the case of CARLRRQKKGAGNASASA [FS-916], the “furin cleavage Z-score” value was -0.934 (inactive) (7.5 min), -1.47 (inactive) (15 min) and -0.511 (inactive) (30 min).

For CARLRRSLPPAGNASASA [FS-2280], the “furin cleavage Z-score” value by setting is: (7.5 min) 7.15 (active); (15 min) 6.52 (active); (30 min) 7.39 (active).

For the sequence CARLRRSNYFAGNASASA [FS-2717], the “furin cleavage Z-score” value (7.5 min) was 0.785 (inactive), the “furin cleavage Z-score” value (15 min) was found to be 3.14 and the “furin cleavage Z-score” value (30 min) is 4.28 (active).

Consider CARLRRVKTAAGNASASA [FS-1746], for which the “furin cleavage Z-score” value is -0.934 (inactive) (7.5 min), -0.994 (inactive) (15 min) and -0.54 (inactive) (30 min).

Turning to CARLRRSGRCAGNASASA [FS-3161], the “furin cleavage Z-score” value is 3.21 (7.5 min), -0.166 (inactive) (15 min) and 3.48 (30 min).

With CAMWNFISGIAGNASASA [HC1043], the “furin cleavage Z-score” value was -0.76 (inactive) (7.5 min), -0.163 (inactive) (15 min) and 1.37 (30 min).

Take CADTDVFVLNAGNASASA [HC427]: the “furin cleavage Z-score” value is, setting by setting: (7.5 min) -0.554 (inactive); (15 min) -0.537 (inactive); (30 min) -1.25 (inactive).

In the case of CAKRVYYLTRAGNASASA [HC1560], the “furin cleavage Z-score” value is 2.27 (7.5 min), 0.852 (inactive) (15 min) and -0.874 (inactive) (30 min).

For CARRRRSILFAGNASASA [FS-2234], the “furin cleavage Z-score” value is, setting by setting: (7.5 min) 5.15 (active); (15 min) 6.77 (active); (30 min) 8.96 (active).

Take CARRRRSSVFAGNASASA [FS-2599]: the “furin cleavage Z-score” value is, setting by setting: (7.5 min) 6.51 (active); (15 min) 7.07 (active); (30 min) 8.27 (active).

Turning to CARRRRSISRAGNASASA [FS-2795], the “furin cleavage Z-score” value (7.5 min) was 6.77 (active), the “furin cleavage Z-score” value (15 min) was 7.84 (active) and the “furin cleavage Z-score” value (30 min) was 8.25 (active).

In the case of CARRRRSSKRAGNASASA [FS-2518], the “furin cleavage Z-score” value was 4.4 (active) (7.5 min), 5.93 (active) (15 min) and 5.04 (active) (30 min).

Take CAIVSTAAQTAGNASASA [HC691]: the “furin cleavage Z-score” value (7.5 min) is -1.17 (inactive), the “furin cleavage Z-score” value (15 min) was -1.15 (inactive) and the “furin cleavage Z-score” value (30 min) is -1.22 (inactive).

With CAVVCTSMSYAGNASASA [HC96], the “furin cleavage Z-score” value runs as follows: (7.5 min) 1.17; (15 min) -0.0848 (inactive); (30 min) 0.455 (inactive).

CATTPESGSWAGNASASA [HC53]: the “furin cleavage Z-score” value runs as follows: (7.5 min) -0.759 (inactive); (15 min) -0.574 (inactive); (30 min) -0.54 (inactive).

For the sequence CASTPCSAHLAGNASASA [HC2477], the “furin cleavage Z-score” value was 0.591 (inactive) (7.5 min), 0.749 (inactive) (15 min) and -1.42 (inactive) (30 min).

Take CAEVVQSTWVAGNASASA [HC139]: the “furin cleavage Z-score” value is -1.19 (inactive) (7.5 min), -0.568 (inactive) (15 min) and -0.254 (inactive) (30 min).

As for CAVDVQYLYGAGNASASA [HC509], the “furin cleavage Z-score” value is, setting by setting: (7.5 min) -0.528 (inactive); (15 min) 0.269 (inactive); (30 min) 0.219 (inactive).

As for CAHPTLVFDIAGNASASA [HC601], the “furin cleavage Z-score” value runs as follows: (7.5 min) -0.391 (inactive); (15 min) -1.13 (inactive); (30 min) -0.764 (inactive).

With CARRRRSIQNAGNASASA [FS-3066], the “furin cleavage Z-score” value (7.5 min) was 7.74 (active), the “furin cleavage Z-score” value (15 min) is 10.2 (active) and the “furin cleavage Z-score” value (30 min) is 7.21 (active).

Regarding CALVAEEDERAGNASASA [HC1290], the “furin cleavage Z-score” value runs as follows: (7.5 min) -0.68 (inactive); (15 min) -1.05 (inactive); (30 min) -0.546 (inactive).

On to CASGMFDSSVAGNASASA [HC915], for which the “furin cleavage Z-score” value was -1.55 (inactive) (7.5 min), -0.578 (inactive) (15 min) and -0.341 (inactive) (30 min).

For the sequence CAESIRMKRYAGNASASA [FS-765], the “furin cleavage Z-score” value is 10.4 (active) (7.5 min), 10.9 (active) (15 min) and 9.17 (active) (30 min).

Take CAGEMRKKRYAGNASASA [FS-780]: the “furin cleavage Z-score” value is 8.98 (active) (7.5 min), 11.5 (active) (15 min) and 11.2 (active) (30 min).

For CAESGRGKRYAGNASASA [FS-25], the “furin cleavage Z-score” value was 2.19 (7.5 min), 4.19 (active) (15 min) and 6.23 (active) (30 min).

CAGEMEECSQAGNASASA [HC1796]: the “furin cleavage Z-score” value by setting is: (7.5 min) -0.269 (inactive); (15 min) 1.03; (30 min) 0.391 (inactive).

As to CAEVPCHRTSAGNASASA [HC2398], the “furin cleavage Z-score” value was 0.843 (inactive) (7.5 min), -0.111 (inactive) (15 min) and 1.35 (30 min).

With CAWRRRQKRRAGNASASA [FS-898], the “furin cleavage Z-score” value is, setting by setting: (7.5 min) 11.1 (active); (15 min) 12.6 (active); (30 min) 10.1 (active).

Consider CAQRDRQKRRAGNASASA [FS-558], for which the “furin cleavage Z-score” value by setting is: (7.5 min) 8.63 (active); (15 min) 9.96 (active); (30 min) 8.51 (active).

With CARYDRQKRRAGNASASA [FS-866], the “furin cleavage Z-score” value by setting is: (7.5 min) 5.33 (active); (15 min) 8.92 (active); (30 min) 8.14 (active).

On to CAVLIDILAGAGNASASA [HC1084], for which the “furin cleavage Z-score” value by setting is: (7.5 min) -1.68 (inactive); (15 min) -0.0246 (inactive); (30 min) -1.35 (inactive).

CALDLPPIIQAGNASASA [HC1599]: the “furin cleavage Z-score” value was 0.239 (inactive) (7.5 min), -0.216 (inactive) (15 min) and -0.33 (inactive) (30 min).

As for CATTVCSGSWAGNASASA [HC1870], the “furin cleavage Z-score” value (7.5 min) is -0.934 (inactive), the “furin cleavage Z-score” value (15 min) is -0.656 (inactive) and the “furin cleavage Z-score” value (30 min) is -0.569 (inactive).

As to CATTICSGSWAGNASASA [HC1864], the “furin cleavage Z-score” value runs as follows: (7.5 min) -0.759 (inactive); (15 min) -0.615 (inactive); (30 min) -0.31 (inactive).

Turning to CATTPCQGSWAGNASASA [HC79], the “furin cleavage Z-score” value by setting is: (7.5 min) -0.663 (inactive); (15 min) 0.917 (inactive); (30 min) -0.281 (inactive).

Take CAMECCSQHLAGNASASA [HC1720]: the “furin cleavage Z-score” value is, setting by setting: (7.5 min) 0.573 (inactive); (15 min) 0.0768 (inactive); (30 min) 0.728 (inactive).

The values are drawn from the supplement of paper PMC3545927.
